# From PubChem BioAssay AID1948 (National Center for Advancing Translational Sciences (NCATS), 2009)
# Out of some 110,000 compounds screened, about 20 (0.02%) were called active. Inconclusive results (about 2%) are left out. The list comes from a sample in which actives are over-represented; it also holds similar structures and randomly drawn compounds. Values without a mark were called inactive. Calls come from the whole dose curve; as a rule, active = well fitted activation curve with a large enough effect; inconclusive = small, poorly fitted or top-dose-only effect; inactive = no such curve, though single readings can be large or run the other way.
# Experiment: qHTS Assay for Compounds that Induce Erasure of Genomic Imprints;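 note: 0% = negative control wells on the plate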
# Conditions: mouse ES Peg3-LacZ reporter, beta-gal luminescence, 40 h; series mostly up to 10.9 µM; activity change, positive = activation: at the top concentration
# From the text: qHTS Assay for Compounds that Induce Erasure of Genomic Imprints NIH Chemical Genomics Center [NCGC] NIH Molecular Libraries Screening Centers Network [MLSCN] Assay Submitter (PI): JEFFRIES, SEAN, NCGC, University of Cambridge NCGC Peg3 Imprinting Assay Overview Genomic imprinting is the epigenetic process whereby genes are expressed in a parent of origin fashion. […] Unlike some forms of epigenetic silencing that can be overcome by overexpression of transcription factors, genomic imprinting stably represses the expression of one allele despite potentially high levels of expression from the other allele. […] During mouse embryonic day 11.5 imprints are erased in PGCs so that sex specific imprints can be reestablished during gametogenesis. Embryonic germ (EG) cells can be derived from developing PGCs at embryonic day 11.5 and these cells often lack genomic imprints. […] Embryonic stem (ES) cells are a cell type similar to EG cells in phenotype and transcriptional profile, yet ES cells maintain genomic imprints. This similarity between ES and EG cells prompted us to use ES cells to look for factors which could induce imprint erasure. To investigate the stability of genomic imprinting, ES cells were derived from mice with an insertion of a LacZ-Neomycin reporter construct in the Peg3 locus. Peg3 is an imprinted locus where gene expression is restricted to the paternal allele. […] Using LacZ expression we are able to monitor the state of the Peg3 imprint. In order to dissect the mechanisms involved in imprint erasure using a forward chemical genetics approach we developed a cell based phenotype assay using an endogenous silence imprinted locus. This assay utilizes maternally inherited Peg3LacZ-Neo ES cells by monitoring the LacZ expression from the normally silent Peg3 allele. To facilitate screening, high-density feeder-free ES cell culture has been optimized so that ES cells can be grown in 1536 for over four days without feeding or washes. The assay uses a luminescence based read out for LacZ activity and is a homogenous assay optimal for HTS.
# NCGC Peg3 Imprinting Assay Protocol Summary ES cell lines were derived from blastocysts taken from Peg3LacZ-Neo x129 matings. Lines were sexed and genotyped for the Peg3LacZ-Neo allele. Female cells carrying the reporter allele were used in this study. Cells were derived on a layer of mouse embryonic fibroblasts and passaged multiple times before switching to feeder free culture. Cells were maintained feeder free on gelatin coated dishes in DMEM/F12 media supplemented with 15% FBS, 2mM L-glutamine, 100 units/ml penicillin, 100ug/ml streptomycin, 0.1mM MEM nonessential amino acids, 1mM sodium pyruvate, 0.1% sodium bicarbonate, 0.1mM 2-Mercaptoethanol, and 400 units/ml leukemia inhibitory factor (LIF) at 37C with 5% CO2. The assay was performed in 1536-well format. A single luminescence read was taken at the end of the assay and the data was normalized by plate to internal negative controls. Maximum efficacy and AC50 values were calculated from dose-response data using the standard Hill equation. 1536 well plates were filled with 0.5ul of 0.1% gelatin per well, spun down and incubated for at least 30 min at 37C. The ES cells were then trypsini Peg3 1536-well assay protocol: (1)Plate 0.5ul/well 0.1% gelatin in white tissue culture treated 1536-well plates, spin and incubate at 37C for at least 30 min. (2)Add 5ul/well (300 cells) of ES cell suspension from freshly trypsinized cells and incubate at 37C, 5% CO2 for 40 hours. (3)Add 5ul/well of freshly prepared BetaGlo solution and incubate at room temperature for 5 minutes. (4)Read luminescence on the ViewLux plate reader. Keywords Genomic Imprinting, Germ Cells, Embryonic Stem Cell, DNA Methylation, Peg3, qHTS, NIH roadmap, NCGC
row,Structure (SMILES),"activity change, positive = activation [%]"
1,Cc1cc(C)cc(Nc2ncnc3onc(-c4ccc(F)cc4)c23)c1,18.6
2,CC1CCCCN1S(=O)(=O)c1ccc(F)c(C(=O)Nc2ccccc2C(F)(F)F)c1 (stereo unspecified),15.3
3,CCCCCn1c(CCCNC(=O)c2ccccc2OC)nc2ccccc21,-12.7
4,Fc1ccc(CSc2nc(NCc3ccccc3)c3ccccc3n2)cc1,-6.21
5,Cc1c(CNC2CCCCC2)c(C(=O)O)c(C)n1Cc1cccc(Cl)c1,-11
6,Cc1ccc(CN2C(=O)SC(Nc3ccccc3)C2=O)cc1 (stereo unspecified),3.26
7,Cc1ccc(C(=O)Nc2ccc(C(=O)O)cc2)cc1S(=O)(=O)Nc1ccccc1,-5.39
8,CC(=O)Nc1cccc(NC(=O)CSc2nccn2Cc2ccc3c(c2)OCO3)c1,-8.32
9,CCCC(=O)Nc1ccc(NC(=O)c2sc3ccccc3c2Cl)cc1,-17.3
10,Cc1cc(NS(=O)(=O)c2ccc(NC(=O)c3ccccc3C)cc2)nc(C)n1,20.1
11,Cc1ccn2c(Nc3ccc4c(c3)OCCO4)c(-c3ccc(C)s3)nc2c1,-21.3
12,CN(Cc1ccccc1)S(=O)(=O)c1ccc(F)c(C(=O)Nc2cccc(Cl)c2Cl)c1,-33.7
13,Cc1cccc(CSc2nc3ccncc3n2Cc2ccc(C(=O)O)cc2)c1,-11.1
14,CCCN(C(=O)Cn1cc(S(=O)(=O)N2CCN(c3ccccc3F)CC2)c2ccccc2c1=O)c1cccc(C)c1,-16.3
15,CCC(Sc1nc2n[nH]c(C)c2c(=N)n1-c1ccccc1Cl)C(=O)N(CC)CC (stereo unspecified),-7.79
16,Cc1ccc(-n2nc(CO)c(C(=O)NCCc3ccccc3)n2)cc1,-11.8
17,COc1ccc(OCc2ccc(-c3nc(C#N)c(N4CCN(c5ccccc5)CC4)o3)o2)cc1,-12.1
18,CCOC(=O)c1ccc(NC(=O)Cn2c(=O)n(-c3ccc(C)cc3)c(=O)c3c2cnn3C)cc1,-10.8
19,Cc1cc(C)c(-c2n[nH]c3c2C(c2ccccc2F)N(CCO)C3=O)c(O)c1 (stereo unspecified),-12.1
20,CC1=C(C(=O)Nc2ccccc2Cl)C(c2cccs2)n2ncnc2N1 (stereo unspecified),-9.9
21,O=C1CC(c2ccc(F)cc2F)c2cc3c(cc2N1)OCO3 (stereo unspecified),-10.5

row,Structure (SMILES),"activity change, positive = activation [%]"
1,COc1ccc(S(=O)(=O)NCc2cccn2Cc2cccc(C)c2)cc1,-13.3
2,Cc1ccc(SCC(=O)Nc2ccc3oc(-c4ccccc4C)nc3c2)cc1,-13.5
3,CCOc1ccc(N(CC)S(=O)(=O)N2CCCC(C(=O)Nc3ccc(C(C)=O)cc3)C2)cc1 (stereo unspecified),-20.5
4,COCCCNC(=O)c1ccc(NC(=O)c2nsc3ccccc23)cc1,2.98
5,CCc1ccc(NC(=O)c2cc3c(=O)n(Cc4cccnc4)ccc3nc2C)cc1,-7.76
6,Cc1c(NC(=O)C(C)(C)C)cccc1-c1nc2ccccc2s1,-11.3
7,COc1ccccc1Nc1cc(C(=O)NCCCN(C)C2CCCCC2)c2ccccc2n1,21
8,CCC(=O)Nc1cccc(-c2nc3cc(C)ccc3o2)c1,-34
9,O=c1cc(COc2cccc(C(F)(F)F)c2)nc2sc3c(n12)CCCC3,20.1
10,CCc1ccc(S(=O)(=O)Nc2cc3c(C(=O)OCc4ccccc4)c(C)oc3c3ccccc23)cc1,-22.6
11,Cc1ccccc1NC(=O)Cn1c(=O)n(CCCCC(=O)NCc2ccccc2Cl)c(=O)c2ccccc21,-1.68
12,COc1ccc(Cl)cc1-n1c(CCC(=O)O)ccc1-c1ccc(C)cc1,4.72
13,CCOC(=O)c1ccccc1NC(=O)c1nn(-c2ccc(OC)c(Cl)c2)c(=O)c2c1c1ccccc1n2C,22.8
14,Cc1nnc(C)n1-c1ccc(C(=O)Nc2cccc(Br)c2)cc1,-11.1
15,O=C(CSc1nc(=O)n(Cc2cccnc2)c2c1CCC2)Nc1ccc(F)cc1F,19.5
16,Cc1cc(NS(=O)(=O)c2ccc3oc(=O)c4ncn(C)c4c3c2)ccc1Br,8.33
17,COc1ccc(CNC(=O)c2cc3c(=O)[nH]c4ccccc4c3s2)cc1,14.7
18,CCc1nonc1NC(=O)c1oc2ccc(Cl)cc2c1C,-14.9
19,CCOc1ccc(NC(=O)c2cn(C3CCCCC3)c(=O)c3c2c2ccccc2n3C)cc1,3.89
20,COC(=O)CN1C(=O)CSc2ccc(S(=O)(=O)Nc3cc(C)ccc3C)cc21,2.15
21,CCOc1cc(C2C(C(=O)OC)=C(C)NC3=C2C(=O)c2ccccc23)ccc1O (stereo unspecified),-3.7

row,Structure (SMILES),"activity change, positive = activation [%]"
1,CC(C)Oc1ccc(CNC(=O)C2CCN(c3nc4ccccc4n(C)c3=O)CC2)cc1,-2.14
2,Cn1cc(S(=O)(=O)N2CCCCCC2)cc1C(=O)N1CCN(c2ccc(F)cc2)CC1,-9.82
3,CCOc1ccc(CCNC(=O)Cn2nc(CC)n3c(cc4sc(CC)cc43)c2=O)cc1OCC,4.59
4,Cc1csc2nc(COC(=O)c3ccc(NC(=O)COc4ccccc4F)cc3)cc(=O)n12,-15.4
5,CCOc1ccc(C2C(=O)N(C3CCCCC3)CC(=O)N2CCC2=CCCCC2)cc1OC (stereo unspecified),6.2
6,CCOc1ccc(CNC(=O)c2cc(=O)[nH]c3ccc(S(=O)(=O)N4CCCCC4)cc23)cc1,-16.4
7,C[C@@]12CCC(=O)C=C1CC[C@H]1C2[C@@H](O)C[C@]2(C)[C@@H]1CC[C@@]2(O)C(=O)COC(=O)C1CCCC1 (stereo partly specified),-4.6
8,Cc1nn(-c2ccc(N3CCCCC3)nn2)c(C)c1CCC(=O)NCc1ccc(F)cc1,-10.3
9,CCN(CC)CCNC(=O)Cn1ncc2c3ccccc3n(Cc3ccccc3C)c2c1=O,-5.94
10,COc1ccc(S(=O)(=O)NCC(c2ccc(N(C)C)cc2)N2CCCC2)cc1 (stereo unspecified),-12.1
11,CCC(=O)Nc1c(C(=O)N2CCN(c3ccc(F)cc3)CC2)oc2ccccc12,-6.14
12,COc1cc(NC(=O)CCNC(=O)Cn2ccc3ccccc3c2=O)cc(OC)c1OC,-5.74
13,CCc1nnc(SCc2c(F)cccc2Cl)c2cc3sccc3n12,4.75
14,O=c1c(=O)n(Cc2c(F)cccc2Cl)ccn1Cc1ccccc1,-15.9
15,COc1ccccc1CNS(=O)(=O)c1cc(Br)cc2c1N(C(C)=O)C(C)C2 (stereo unspecified),-8.34
16,Cc1ccc(F)cc1NC(=O)CCSc1nc(-c2ccco2)cc(C(F)(F)F)n1,5.17
17,COc1ccc(NC(=O)C(=O)NCc2ccco2)cc1,-6.52
18,CCN1CCN(c2cc(C)c3cc(NC(=O)c4cc(Cl)ccc4OC)ccc3n2)CC1,-33.9
19,O=C(Nc1ccc2nc(SCCOc3ccccc3)sc2c1)c1ccco1,-16.3
